# According to PubChem BioAssay (NCI):
# This is part of a sample that, as a whole, favours compounds with a hit. Of some 83,000 tested, about 20% had one in any assay.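 Negative percent growth values reflect cell death: -40 means 40% of the cells present at the start died, and -100 means all died.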 A number with no mark means an inactive call. Calls of active or inactive are those of the source. The calls were made as follows: active = growth percent below 10; inactive = the rest.
# Assays:
# Assay in all cases: NCI-60 one-dose screen, 48 h (100 = growth as untreated, 0 = no growth, -100 = all killed)
# Conditions in all cases: 10 µM unless noted
# DU-145 prostate = system: DU-145 prostate
# K-562 leukemia = system: K-562 leukemia
# MALME-3M melanoma = system: MALME-3M melanoma
# MDA-MB-231 breast = system: MDA-MB-231 breast
# RXF 393 renal = system: RXF 393 renal
# SF-268 CNS = system: SF-268 CNS
# SF-295 CNS = system: SF-295 CNS
# SF-539 CNS = system: SF-539 CNS
# UACC-257 melanoma = system: UACC-257 melanoma
# M14 melanoma = system: M14 melanoma
SMILES,growth (DU-145 prostate),growth (K-562 leukemia),growth (MALME-3M melanoma),growth (MDA-MB-231 breast),growth (RXF 393 renal),growth (SF-268 CNS),growth (SF-295 CNS),growth (SF-539 CNS),growth (UACC-257 melanoma),growth (M14 melanoma)
COc1cc(NC(N)=NCCC(C)(C)Oc2ccc(C(F)(F)F)cc2)ncc1C#N,-32.6% (active),-43.7% (active),-81.2% (active),-54.4% (active),-50.4% (active),30.8%,-40.7% (active),11.7%,-46.2% (active),-68.3% (active)
COc1ccc2c(c1)[nH]c(=O)c1c3cc(OC)ccc3cn21,0.89% (active),25.6%,60.4%,0.629% (active),-39.9% (active),-3.31% (active),-18% (active),7.14% (active),72.5%,25.4%
COc1cccc(CC(C)=C(c2ccc(OCCN3CCCCC3)cc2)c2ccc(OCCN3CCCCC3)cc2)c1,17.8%,-37.3% (active),-88.5% (active),-76.8% (active),-85.5% (active),-18.9% (active),-62% (active),-96.1% (active),-69.3% (active),-64.8% (active)
COc1ccc2c(c1)OC1=C(C(=O)OC1)C2c1cc(OC)c2c(c1)OCO2 (stereo not given),-17.9% (active),7.46% (active),51.2%,9.12% (active),16.5%,19.7%,9.01% (active),1.82% (active),67.8%,7.05% (active)
FC(F)(F)c1ccccc1-c1cn2c(ccc3ccccc32)n1,104%,29.8%,65.1%,69.5%,84.4%,90.3%,62.1%,78.6%,70.3%,60.3%
COc1ccc2[nH]c(=O)c(/C=N/Nc3nc(-c4ccccc4)cs3)c(O)c2c1,63.7%,71.3%,84.5%,57.5%,97.1%,56.4%,69.3%,84.1%,98.8%,75.2%
COc1ccc(S(=O)(=O)Nc2cc(/C=C\c3cc(OC)c(OC)c(OC)c3)cc(OC)c2OC)cc1,-0.291% (active),7.33% (active),81.5%,21%,40.9%,14%,19.4%,0.203% (active),51.3%,15.9%
CCN(CC)CCCNc1nccc2ccc(Cl)cc12,113%,107%,111%,87%,97.6%,111%,100%,104%,91%,95%
CCN(CC)c1ccc(N=O)cc1,80.9%,23.5%,71.1%,47.4%,72.5%,59.1%,92.7%,77.2%,33.2%,75.3%
COc1ccc(-c2nc(/C=N/Nc3cc(C)nc4ccc(Br)cc34)c(C)o2)cc1,-90.2% (active),-49.1% (active),-84.6% (active),-89.2% (active),-90.9% (active),-72.9% (active),-90.4% (active),-96.1% (active),108%,1.07% (active)
S=C(S)NCCc1c[nH]c2ccccc12,107%,93.3%,99.1%,91.1%,106%,89.7%,95.7%,101%,104%,95.2%
N=c1ccc2nc3ccc(N)cc3sc-2c1,89.4%,26.6%,31.8%,17%,73.5%,39.7%,35.5%,2.29% (active),2.21% (active),13.8%
O=C1NN(C(=O)c2ccc(Cl)cc2)C(c2ccccc2)=N/C1=C\c1cn(-c2ccccc2)nc1-c1ccccc1,103%,99.2%,77.7%,92%,89.9%,94.8%,73.8%,94.1%,92.8%,83.4%
CCOC(=O)NNC(=S)Nc1ccccc1,118%,113%,110%,115%,113%,103%,102%,98.9%,102%,108%
